According to PubChem BioAssay (NCATS):
Inconclusive results are not listed. The source made the active and inactive calls. Unless noted, the call rests on the fitted dose curve; in most records, active means well fitted curve in the direction sought with a large enough effect; inconclusive means small, poorly fitted or top-dose-only effect, or another doubt; inactive means no such curve, though single readings can be large; an effect the other way counts as inactive or inconclusive.

Legend:
[1] = molecular target: Mitogen-activated protein kinase 10 (Mus musculus) (UniProt Q61831); assay: JNK3 AlphaScreen Assay (AID 530; active means well fitted curve in either direction with a large enough effect, not every such curve was filed as active;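 further: kinase came from lysate of stimulated human HepG2 cells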; further: potency means the concentration at half of the fitted maximal effect;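 on activity change, negative = inhibition: signal reports phosphorylation of biotinylated GST-cJun 1-79 at Ser73 with 10 µM ATP; on the % scale 0 is the no-effect control and ±100 the full control effect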)
Outline: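 Room-temperature AlphaScreen kinase assay; pre-activated HepG2 lysate as JNK3 source, biotin-GST-cJun(1-79) substrate, 10 uM ATP, compound 15 min preincubation.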

[2] = qHTS Assay for Lipid Storage Modulators (AID 1519; calls by dose curve; on activity change, negative = inhibition: on the % scale 0 is the no-effect control and ±100 the full control effect); conditions: Drosophila S3 cells, BODIPY lipid droplet/cell ratio, laser cytometry, cells loaded with oleic acid
Outline: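 Cells seeded at 5,000 per well were treated with compounds over a concentration series and loaded with oleic acid (400 uM, as added). Lipid droplet fluorescence (488 nm excitation, 500-530 nm channel) was read by laser-scanning cytometry and normalized to 20 uM Triacsin C.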

[3] = molecular target: Glucocorticoid receptor (Homo sapiens) (UniProt P04150); assay: GR-GFP Redistribution (AID 450;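 active means compounds whose dose series gives a full or clear partial fitted curve of increased nuclear translocation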; further: potency means the concentration at half of the fitted maximal effect); conditions: U2OS GR-GFP nuclear translocation, laser cytometry, 2 h
[4] = molecular target: Glucocorticoid receptor (Homo sapiens) (UniProt P04150); assay: GR-EFC Redistribution (AID 451; calls by dose curve; further: potency means the concentration at half of the fitted maximal effect); conditions: CHO-K1 GR-EFC translocation, beta-gal luminescence, 2 h
Outline: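 Translocation of GR-ED fusion to nuclear EA restores b-gal, read by luminescence after 1 h room-temperature detection. Engineered CHO-K1 biosensor cells, 1,000/well, exposed 2 h at 37 C to titrations up to 46 uM final.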

[5] = molecular target: Ubiquitin carboxyl-terminal hydrolase 1 (Homo sapiens) (UniProt O94782); assay: Inhibitors of USP1/UAF1: Pilot qHTS (AID 504865);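 further: rhodamine fluorescence freed from ubiquitin-rhodamine substrate followed over time; top concentration of the series differs between compounds; on the % scale 0 is the no-effect control and ±100 the full control effect; nearly all actives have a fitted effect of over 35% in size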
Outline: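 1nM USP1/UAF1 + cpd, 15 min RT; start w/ Ub-Rho 150nM final; kinetic FL 480/540 nm, 6 reads q60 s. Buffer 50mM HEPES pH 7.8, 0.5mM EDTA, 1mM TCEP, 0.01% Tween-20, 0.1 mg/ml BSA.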

[6] = molecular target: ATP-dependent 6-phosphofructokinase (Trypanosoma brucei brucei) (UniProt O15648); assay: qHTS Assay to Find Inhibitors of T. brucei phosphofructokinase: hit validation (AID 492961);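 further: luminescence reports ADP formed as PFK phosphorylates fructose-6-phosphate with ATP; on the % scale 0 is the no-effect control and ±100 the full control effect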
Outline: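 ADP-Glo luminescence read-out of ADP formed by 1.25 nM PFK from 0.1 mM ATP and 0.5 mM F6P (TEA pH 8.0, 45 min, RT). Compounds titrated; activity normalized to no-enzyme and full-enzyme controls.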

[7] = qHTS profiling for inhibitors of Plasmodium falciparum proliferation (AID 504749); further: potency means the concentration at half of the fitted maximal effect;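 on activity, negative = inhibition: 0% = DMSO vehicle and full inhibition = artemisinin control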; on all read-outs here: nearly all actives have a fitted effect of over 60% in size; conditions: P. falciparum in erythrocytes, SYBR Green DNA, 72 h; for activity, negative = inhibition: at 12.8 µM (top of the series)
Outline: (§1)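 Three-day growth assay of blood-stage parasites in erythrocytes (0.3% parasitemia, 2.5% hematocrit) at 37 C, 5% CO2, quantified by SYBR Green DNA staining after overnight detergent lysis.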

3D7 = assay: as above; conditions: P. falciparum in erythrocytes, SYBR Green DNA, 72 h; series mostly up to 12.8 µM
Outline: as §1

AS120 = assay: as above; conditions: P. falciparum in erythrocytes, SYBR Green DNA, 72 h; series mostly up to 12.8 µM
Outline: as §1

C2A = assay: as above; conditions: P. falciparum in erythrocytes, SYBR Green DNA, 72 h; series mostly up to 12.8 µM
Outline: as §1

CP217 = assay: as above; conditions: P. falciparum in erythrocytes, SYBR Green DNA, 72 h; series mostly up to 12.8 µM
Outline: as §1

CP237 = assay: as above; conditions: P. falciparum in erythrocytes, SYBR Green DNA, 72 h; series mostly up to 12.8 µM
Outline: as §1

CP238 = assay: as above; conditions: P. falciparum in erythrocytes, SYBR Green DNA, 72 h; series mostly up to 12.8 µM
Outline: as §1

CP262 = assay: as above; conditions: P. falciparum in erythrocytes, SYBR Green DNA, 72 h; series mostly up to 12.8 µM
Outline: as §1

CP269 = assay: as above; conditions: P. falciparum in erythrocytes, SYBR Green DNA, 72 h; series mostly up to 12.8 µM
Outline: as §1

CP297 = assay: as above; conditions: P. falciparum in erythrocytes, SYBR Green DNA, 72 h; series mostly up to 12.8 µM
Outline: as §1

ECU = assay: as above; conditions: P. falciparum in erythrocytes, SYBR Green DNA, 72 h; series mostly up to 12.8 µM
Outline: as §1

PAD = assay: as above; conditions: P. falciparum in erythrocytes, SYBR Green DNA, 72 h; series mostly up to 12.8 µM
Outline: as §1

SC27B = assay: as above; conditions: P. falciparum in erythrocytes, SYBR Green DNA, 72 h; series mostly up to 12.8 µM
Outline: as §1

CP252 = assay: as above; conditions: P. falciparum in erythrocytes, SYBR Green DNA, 72 h; series mostly up to 12.8 µM
Outline: as §1

[8] = measured here: cell count channel max response
[9] = measured here: lipid channel max response

Chain of Ubiquitin carboxyl-terminal hydrolase 1 (Homo sapiens) (O94782 whole entry, looked up): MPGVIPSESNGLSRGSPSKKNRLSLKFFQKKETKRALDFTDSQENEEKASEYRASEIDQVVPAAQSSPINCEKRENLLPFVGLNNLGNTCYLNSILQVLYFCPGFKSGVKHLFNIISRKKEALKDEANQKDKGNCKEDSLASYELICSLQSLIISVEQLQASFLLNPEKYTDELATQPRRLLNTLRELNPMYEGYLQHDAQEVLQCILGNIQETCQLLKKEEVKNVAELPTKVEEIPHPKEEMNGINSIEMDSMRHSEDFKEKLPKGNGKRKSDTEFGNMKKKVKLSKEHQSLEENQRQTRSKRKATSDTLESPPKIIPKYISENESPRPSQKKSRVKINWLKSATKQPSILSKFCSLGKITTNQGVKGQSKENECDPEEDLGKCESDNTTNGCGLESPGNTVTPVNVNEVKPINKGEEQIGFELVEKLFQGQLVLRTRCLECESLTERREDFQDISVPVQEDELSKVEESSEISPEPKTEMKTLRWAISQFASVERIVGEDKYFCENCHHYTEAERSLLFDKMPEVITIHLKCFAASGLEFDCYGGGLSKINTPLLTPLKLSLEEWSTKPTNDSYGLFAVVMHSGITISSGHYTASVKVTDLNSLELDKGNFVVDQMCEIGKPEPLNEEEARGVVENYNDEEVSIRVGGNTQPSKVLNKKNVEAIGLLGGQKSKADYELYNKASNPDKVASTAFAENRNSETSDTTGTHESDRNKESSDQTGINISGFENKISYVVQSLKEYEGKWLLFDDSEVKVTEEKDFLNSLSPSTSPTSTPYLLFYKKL
Chain of Glucocorticoid receptor (Homo sapiens) (P04150 whole entry, looked up, the tested form may be a part): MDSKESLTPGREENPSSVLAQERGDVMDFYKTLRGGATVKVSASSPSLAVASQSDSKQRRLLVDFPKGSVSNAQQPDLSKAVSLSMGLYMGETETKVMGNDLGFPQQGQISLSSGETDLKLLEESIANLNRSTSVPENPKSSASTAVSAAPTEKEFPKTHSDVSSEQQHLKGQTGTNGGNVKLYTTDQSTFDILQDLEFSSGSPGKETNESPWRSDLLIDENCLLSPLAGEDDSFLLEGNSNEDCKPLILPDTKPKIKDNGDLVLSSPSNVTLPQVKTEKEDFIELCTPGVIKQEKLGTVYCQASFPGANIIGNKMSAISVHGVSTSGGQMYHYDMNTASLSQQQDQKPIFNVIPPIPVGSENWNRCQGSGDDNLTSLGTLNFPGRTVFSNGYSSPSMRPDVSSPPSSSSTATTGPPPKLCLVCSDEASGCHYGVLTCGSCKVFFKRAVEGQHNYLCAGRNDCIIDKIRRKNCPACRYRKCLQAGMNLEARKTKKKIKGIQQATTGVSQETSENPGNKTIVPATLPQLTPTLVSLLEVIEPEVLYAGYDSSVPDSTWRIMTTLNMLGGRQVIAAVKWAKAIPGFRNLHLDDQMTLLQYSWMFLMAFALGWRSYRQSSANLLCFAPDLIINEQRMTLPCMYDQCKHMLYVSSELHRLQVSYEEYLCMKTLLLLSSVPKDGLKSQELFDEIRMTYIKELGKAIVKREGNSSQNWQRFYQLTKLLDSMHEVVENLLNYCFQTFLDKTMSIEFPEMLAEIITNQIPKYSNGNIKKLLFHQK
Chain of ATP-dependent 6-phosphofructokinase (Trypanosoma brucei brucei) (O15648 whole entry, looked up): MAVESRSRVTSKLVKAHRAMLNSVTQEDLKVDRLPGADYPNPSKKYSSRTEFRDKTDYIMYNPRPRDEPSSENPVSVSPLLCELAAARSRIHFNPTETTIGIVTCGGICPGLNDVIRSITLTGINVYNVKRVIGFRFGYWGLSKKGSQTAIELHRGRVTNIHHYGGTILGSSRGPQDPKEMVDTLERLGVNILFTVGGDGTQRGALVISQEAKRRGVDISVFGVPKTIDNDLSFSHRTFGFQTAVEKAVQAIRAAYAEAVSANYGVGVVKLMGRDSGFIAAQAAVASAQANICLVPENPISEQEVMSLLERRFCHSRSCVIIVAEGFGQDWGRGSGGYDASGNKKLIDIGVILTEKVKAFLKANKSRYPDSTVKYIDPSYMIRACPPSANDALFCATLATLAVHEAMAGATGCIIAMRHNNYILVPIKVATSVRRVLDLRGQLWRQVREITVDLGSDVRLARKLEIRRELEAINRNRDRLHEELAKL

CN1[C@H](CC(=O)c2ccccc2)CCC[C@H]1C[C@@H](O)c1ccccc1
-11.7%: max response [2, 8]
-13.6%: max response [2, 9]
inactive: Potency [1] | activity change, negative = inhibition ([2]; at 57.5 µM (top of the series)) -2.41%

Nc1ncnc2c1ncn2[C@@H]1O[C@H](COP(=O)(O)O)[C@@H](O)[C@@H]1O
-10.2%: max response [2, 8]
-10.8%: max response [2, 9]
inactive: Potency [3] > 20.6 µM | Potency [4] > 20.6 µM | Potency [1] | activity change, negative = inhibition ([2]; at 25.7 µM (top of the series)) -0.35% | Potency [5]

C=C(C)[C@H]1CC[C@]2(C(=O)O)CC[C@]3(C)[C@@H](CC[C@H]4[C@@]5(C)CC[C@@H](O)C(C)(C)[C@@H]5CC[C@@]43C)[C@H]12
-17.2%: max response [2, 9]
inactive: Potency [3] > 20.6 µM | Potency [4] > 20.6 µM | Potency [1] | activity change, negative = inhibition ([2]; at 25.7 µM (top of the series)) -9.82% | Potency [5]
-3%: max response [2, 8]

C[C@@](N)(C(=O)O)c1cccc(CC(=O)O)c1
1.61%: max response [2, 8]
3.55%: max response [2, 9]
inactive: Potency [3] > 46 µM | Potency [4] > 46 µM | Potency [1] | activity change, negative = inhibition ([2]; at 57.5 µM (top of the series)) 1.75% | Potency [5]

C=Cc1c(C)c2cc3nc(cc4[nH]c(cc5nc(cc1[nH]2)C(C)=C5CCC(=O)O)c(CCC(=O)OC)c4C)[C@@]1(C)C3=CC=C(C(=O)OC)[C@H]1C(=O)OC (tested in a mixture with another compound)
2.29%: max response [2, 9]
inactive: Potency [3] > 20.6 µM | Potency [4] > 20.6 µM | activity change, negative = inhibition ([2]; at 25.7 µM (top of the series)) 1.23% | outcome [6] | Potency (CP262) | Potency (CP269) | Potency (CP297)
3.74%: max response [2, 8]
active: Potency [1] 0.316 µM [activator] | Potency ([7]; parasite line A) 10 µM | Potency ([7]; parasite line B) 5.62 µM | Potency (3D7) 3.55 µM | Potency (AS120) 5.62 µM | Potency (C2A) 14.1 µM | Potency (CP217) 10 µM | Potency (CP237) 5.01 µM | Potency (CP238) 11.2 µM | Potency (ECU) 3.98 µM | Potency (PAD) 1.41 µM | Potency (SC27B) 5.62 µM

COC(=O)C1=C(C)NC(C)=C(C(=O)OCCN(C)Cc2ccccc2)[C@H]1c1cccc([N+](=O)[O-])c1
-15.5%: max response [2, 8]
-13.6%: max response [2, 9]
inactive: Potency [3] > 20.6 µM | Potency [4] > 20.6 µM | Potency [1] | activity change, negative = inhibition ([2]; at 25.7 µM (top of the series)) 0.376%

CCN(CC)CCOC(=O)[C@@H](c1ccccc1)C1CCCCC1
-11.7%: max response [2, 8]
inactive: Potency [3] > 20.6 µM | Potency [4] > 20.6 µM | Potency [1] | activity change, negative = inhibition ([2]; at 25.7 µM (top of the series)) -5.77% | Potency [5]
-16.6%: max response [2, 9]

CC(C)(C)NC(=O)[C@@H]1C[C@H]2CCCC[C@@H]2CN1C[C@H](O)[C@H](Cc1ccccc1)NC(=O)[C@@H](CC(N)=O)NC(=O)c1ccc2ccccc2n1
1.41%: max response [2, 8]
inactive: Potency [3] > 20.6 µM | Potency [4] > 20.6 µM | Potency [1] | activity change, negative = inhibition ([2]; at 25.7 µM (top of the series)) -0.923%
-0.968%: max response [2, 9]

CCN(CC)CCOC(=O)[C@@H](Cc1cccc2ccccc12)C[C@@H]1CCCO1
-7.84%: max response [2, 9]
inactive: Potency [1] | activity change, negative = inhibition ([2]; at 25.7 µM (top of the series)) -5.4% | outcome [6] | Potency [5] | activity, negative = inhibition ([7]; parasite line A) 5.1% | activity, negative = inhibition ([7]; parasite line B) 10% | Potency (3D7) | Potency (AS120) | Potency (C2A) | Potency (CP217) | Potency (CP237) | Potency (CP238) | Potency (CP252) | Potency (CP262) | Potency (CP269) | Potency (CP297) | Potency (ECU) | Potency (PAD) | Potency (SC27B)
-1.15%: max response [2, 8]

C[C@@H](Cc1cccc(C(F)(F)F)c1)NCCOC(=O)c1ccccc1
inactive: Potency [3] > 20.6 µM | Potency [4] > 20.6 µM | Potency [1] | activity change, negative = inhibition ([2]; at 25.7 µM (top of the series)) -1.81% | Potency [5]
-19.2%: max response [2, 8]
-18.4%: max response [2, 9]

C=C(C)[C@H]1CC[C@]2(CO)CC[C@]3(C)[C@@H](CC[C@H]4[C@@]5(C)CC[C@@H](O)C(C)(C)[C@@H]5CC[C@@]43C)[C@H]12
-12.9%: max response [2, 8]
inactive: Potency [3] > 20.6 µM | Potency [4] > 20.6 µM | Potency [1] | activity change, negative = inhibition ([2]; at 25.7 µM (top of the series)) -10.7% | Potency [5]
-22.1%: max response [2, 9]

COc1cc2ccc(=O)oc2c(O)c1O
13.9%: max response [2, 8]
11.4%: max response [2, 9]
inactive: Potency [3] > 46 µM | Potency [4] > 46 µM | activity change, negative = inhibition ([2]; at 57.5 µM (top of the series)) -4.51%

Nc1ncn([C@H]2O[C@@H](CO)[C@@H](O)[C@@H]2O)c(=O)n1
inactive: Potency [3] > 20.6 µM | Potency [4] > 20.6 µM | Potency [1] | activity change, negative = inhibition ([2]; at 25.7 µM (top of the series)) -7.35% | Potency [5]
-7.83%: max response [2, 9]
-3.14%: max response [2, 8]

CCC(=O)[C@@]1(C)[C@H](C)C[C@@H]2[C@@H]3CCC4=CC(=O)C=C[C@@]4(C)[C@H]3[C@H](O)C[C@]21C
-19.8%: max response [2, 9]
inactive: Potency [1] | activity change, negative = inhibition ([2]; at 25.7 µM (top of the series)) -1.25% | outcome [6] | activity, negative = inhibition ([7]; parasite line A) -6.51% | activity, negative = inhibition ([7]; parasite line B) 3.51% | Potency (AS120) | Potency (C2A) | Potency (CP217) | Potency (CP238) | Potency (CP252) | Potency (CP262) | Potency (CP269) | Potency (CP297) | Potency (ECU) | Potency (PAD) | Potency (SC27B)
active: Potency [3] 0.000592 µM | Potency [4] 0.00311 µM | Potency (CP237) 3.55 µM
-14.6%: max response [2, 8]

CCO[C@H]1O[C@@H]([C@H](COCc2ccccc2)OCc2ccccc2)[C@@H](OCc2ccccc2)[C@H]1O
-8.63%: max response [2, 8]
-12.6%: max response [2, 9]
inactive: Potency [3] > 20.6 µM | Potency [4] > 20.6 µM | Potency [1] | activity change, negative = inhibition ([2]; at 25.7 µM (top of the series)) -6.14% | outcome [6] | activity, negative = inhibition ([7]; parasite line B) -27.6% | Potency (3D7) | Potency (C2A) | Potency (CP217) | Potency (CP237) | Potency (CP238) | Potency (CP252) | Potency (CP262) | Potency (CP269) | Potency (CP297) | Potency (ECU) | Potency (PAD) | Potency (SC27B)
